Source: PubChem BioAssay
Calls of active or inactive are those of the source. Unless noted, no rule for the calls is given here.

Legend:
[1] = A549 cell viability effects, profiling panel, calcein-AM fluorescence, 48 h, basal (AID 1162); conditions: higher = more signal; also: test concentration not given here
[2] = adipocyte viability effects, profiling panel, cell-based, 3T3-L1 adipocytes, calcein-AM fluorescence, 48 h, basal (AID 1163); conditions: 3T3-L1 adipocytes viability, higher = more signal; also: test concentration not given here
[3] = HepG2 cell viability effects, profiling panel, calcein-AM fluorescence, 48 h, basal (AID 1164); conditions: higher = more signal; also: test concentration not given here
[4] = MM1S cell viability effects, profiling panel, calcein-AM fluorescence, 48 h, basal (AID 1165); conditions: higher = more signal;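 also: viability of MM1S multiple myeloma cells under basal unstimulated conditions; test concentration not given here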
[5] = basal RPMI8226 viability, no added stimulus, profiling panel, cell-based, calcein-AM fluorescence, 48 h, PK04 Diversity Set (AID 1166); conditions: RPMI8226 myeloma viability, higher = more signal;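 also: cells grown under basal conditions without added stimulus; test concentration not given here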
[6] = basal HepG2 mitochondrial membrane potential changes, profiling panel, cell-based, JC-1 fluorescence, 24 h, 100 nL compound (AID 1167); conditions: higher = more signal; also: test concentration not given here
[7] = basal 3T3-L1 adipocyte mitochondrial potential changes, profiling panel, cell-based, JC-1 fluorescence, 3T3-L1 adipocytes, 24 h, 100 nL compound (AID 1168); conditions: JC-1 mitochondrial fluorescence, higher = more signal, called active from +8 up or from −8 down; also: test concentration not given here
[8] = basal RPMI8226 mitochondrial membrane potential changes, profiling panel, cell-based, JC-1 fluorescence, 24 h, 100 nL compound (AID 1169); conditions: RPMI8226 myeloma, JC-1 mitochondrial potential fluorescence, higher = more signal; also: test concentration not given here
[9] = basal MM1S mitochondrial membrane potential changes, profiling panel, cell-based, JC-1 fluorescence, 24 h, 100 nL compound (AID 1170); conditions: higher = more signal; also: test concentration not given here
[10] = A549 lung cancer cell viability effects, profiling panel, resazurin fluorescence, 24 h, PK04 Diversity Set (AID 1171); conditions: higher = more signal, called active from +8 up or from −8 down; also: test concentration not given here
[11] = HepG2 liver cancer cell viability effects, profiling panel, resazurin fluorescence, 24 h, PK04 Diversity Set (AID 1172); conditions: higher = more signal; also: test concentration not given here
[12] = basal S. cerevisiae growth modulation, no modifier, primary screen, OD600, strain BY4716, 24 h, basal condition (AID 1173); conditions: OD600, 24 h, higher = more signal, called active from +8 up or from −8 down
[13] = MM1S myeloma cell viability, profiling panel, resazurin fluorescence, basal, 24 h, PK04 Diversity Set (AID 1174); conditions: higher = more signal, called active from +8 up or from −8 down;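 also: MM1S multiple myeloma cell line; test concentration not given here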
[14] = target: Dihydroorotate dehydrogenase (quinone), mitochondrial (Plasmodium falciparum (isolate 3D7)) (UniProt Q08210); experiment: PfDHODH enzyme inhibitors, primary screen, biochemical, C-terminal His tag, absorbance 600 nm (AID 1175); conditions: DCIP absorbance 600 nm, higher = more signal, called active from +8 up or from −8 down;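 also: recombinant parasite enzyme with a five histidine tag at its C terminus; test concentration not given here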
Dihydroorotate dehydrogenase (quinone), mitochondrial (Plasmodium falciparum (isolate 3D7)), sequence (Q08210 whole entry, looked up): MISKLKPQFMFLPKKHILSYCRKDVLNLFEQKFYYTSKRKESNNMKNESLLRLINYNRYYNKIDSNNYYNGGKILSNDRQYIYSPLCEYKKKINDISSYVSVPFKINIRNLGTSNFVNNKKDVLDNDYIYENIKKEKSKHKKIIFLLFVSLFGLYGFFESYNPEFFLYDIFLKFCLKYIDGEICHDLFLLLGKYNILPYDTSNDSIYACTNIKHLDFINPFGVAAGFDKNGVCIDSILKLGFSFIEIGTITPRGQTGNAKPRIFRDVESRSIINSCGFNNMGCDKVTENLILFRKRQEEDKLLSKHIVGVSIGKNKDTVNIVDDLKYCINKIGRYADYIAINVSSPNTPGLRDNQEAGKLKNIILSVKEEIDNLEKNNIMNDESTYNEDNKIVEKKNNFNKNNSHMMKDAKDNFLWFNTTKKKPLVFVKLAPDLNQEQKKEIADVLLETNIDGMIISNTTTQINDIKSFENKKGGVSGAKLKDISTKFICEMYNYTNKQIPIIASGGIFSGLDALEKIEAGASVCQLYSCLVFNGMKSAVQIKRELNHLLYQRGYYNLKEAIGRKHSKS

[15] = P. aeruginosa biofilm formation inhibitors, primary screen, strain PAO1, LB-PBS medium, absorbance 600 nm (AID 1176); also: test concentration not given here; conditions: P. aeruginosa PAO1 growth/biofilm, A600, 12 h; higher = more signal
[16] = S. cerevisiae RM11-1a growth modifiers, primary screen, strain RM11-1a, OD600, basal, 24 h (AID 1177); conditions: OD600, 24 h, higher = more signal, called active from +8 up or from −8 down;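 also: cultures grown under basal conditions with no added stressor; test concentration not given here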
[17] = E. coli acrAB mutant growth effects, primary screen, E. coli filamentation inducers, strain DRC39, OD650, 24 h (AID 1178); conditions: higher = more signal, called active from +8 up or from −8 down;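 also: growth measured as culture turbidity by optical density at 650 nm; test concentration not given here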
[18] = E. coli acrAB mutant growth effects, primary screen, E. coli filamentation inducers, strain DRC39, OD650, 48 h (AID 1179);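 also: screen aims at cell division blockers that make cells filament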; conditions: E. coli DRC39 delta-acrAB growth, higher = more signal, called active from +8 up or from −8 down
[19] = RPMI8226 myeloma cell viability, profiling panel, resazurin fluorescence, basal, 24 h, PK04 Diversity Set (AID 1180); conditions: higher = more signal;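 also: RPMI8826 multiple myeloma cell line at 5000 cells per well; test concentration not given here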
[20] = target: E3 ubiquitin-protein ligase XIAP (Homo sapiens) (UniProt P98170); experiment: XIAP binders, primary screen, biophysical, small-molecule microarray, fluorescence 635 nm (AID 1181); conditions: small-molecule microarray binding, higher = more signal;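 also: score merges 667 nm emission and signal to noise over triplicate slides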
E3 ubiquitin-protein ligase XIAP (Homo sapiens), sequence (P98170 whole entry, looked up): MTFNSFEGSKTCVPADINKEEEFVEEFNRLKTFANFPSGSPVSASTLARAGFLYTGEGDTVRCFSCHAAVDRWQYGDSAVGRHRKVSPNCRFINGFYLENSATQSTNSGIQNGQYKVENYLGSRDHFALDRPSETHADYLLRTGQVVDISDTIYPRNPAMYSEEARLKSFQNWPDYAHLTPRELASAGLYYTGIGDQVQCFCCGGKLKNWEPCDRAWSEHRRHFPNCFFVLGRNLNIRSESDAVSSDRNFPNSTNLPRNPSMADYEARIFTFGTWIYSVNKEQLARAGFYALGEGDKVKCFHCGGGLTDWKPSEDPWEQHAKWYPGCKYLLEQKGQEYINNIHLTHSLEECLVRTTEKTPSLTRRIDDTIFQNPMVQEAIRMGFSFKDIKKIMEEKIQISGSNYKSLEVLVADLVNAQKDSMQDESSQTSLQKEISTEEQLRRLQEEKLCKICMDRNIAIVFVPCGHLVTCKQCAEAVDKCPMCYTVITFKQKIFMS

Compound	z-score [1]	z-score [2]	z-score [3]	z-score [4]	z-score [5]	z-score [6]	z-score [7]	z-score [8]	z-score [9]	z-score [10]	z-score [11]	z-score [12]	z-score [13]	composite z-score [14]	z-score [15]	z-score [16]	z-score [17]	z-score [18]	z-score [19]	composite z-score [20]
COC(=O)[C@H]1[C@@H]2COc3ccccc3[C@H]2N[C@H]1C(=O)OC	0.0306	0.0308	0.648	-1.29	-0.347	0.321	-0.819 (inactive)	0.195	-0.975	-0.124 (inactive)	0.0968	-1.81 (inactive)	-0.586 (inactive)	-16.2 (active)	-0.508 (inactive)	-0.398 (inactive)	0.226 (inactive)	0.398 (inactive)	-0.139	0.0432
CC(C)NC(=O)[C@@]1(Cc2ccccc2I)c2ccccc2C(=O)N(C2CCCCC2)[C@H]1c1ccc(CO)cc1	0.377	0.967	-0.476	-0.533	-3.89	1.54	-0.68 (inactive)	-0.941	-1.36	0.778 (inactive)	0.524	-0.557 (inactive)	0.224 (inactive)	-1.45 (inactive)	0.593 (inactive)	1.31 (inactive)	0.545 (inactive)	0.267 (inactive)	0.751	0.106
CCOC(=O)C[C@H]1[C@H](OC(=O)c2cc3ccccc3oc2=O)[C@@H](NC(=O)C2CCCCC2)c2cc(OCCCO)ccc2N1C(=O)c1ccc2ccccc2n1	-0.133	0.536	0.312	0.0733	-0.253	0.0115	-0.734 (inactive)	0.322	-0.166	0.164 (inactive)	-0.35	1 (inactive)	0.201 (inactive)	0.884 (inactive)	-0.0339 (inactive)	1.58 (inactive)	0.205 (inactive)	0.0214 (inactive)	0.15	-0.22
O=C1OCC=C[C@H]2OC34C=CCN(Cc5ccccc5)C(=O)[C@H]3N(CCO)C(=O)[C@@H]4[C@@H]12 (stereo not given in full)	0.125	0.474	-0.885	1.12	0.44	-0.255	0.367 (inactive)	-0.0019	-0.216	0.54 (inactive)	1.21	-0.999 (inactive)	1.6 (inactive)	-0.415 (inactive)	0.317 (inactive)	-0.77 (inactive)	0.508 (inactive)	0.186 (inactive)	0.894	-0.16
CCOC(=O)C1=CC[C@@H](c2ccccc2)N(S(=O)(=O)c2ccc(C)cc2)[C@H]1C	-1.54	-0.956	-1.21	-1.6	-1.77	3.96	0.775 (inactive)	-0.198	-1.22	0.0723 (inactive)	0.302	1.11 (inactive)	-0.209 (inactive)	-1.18 (inactive)	-0.0601 (inactive)	1.43 (inactive)	-0.472 (inactive)	-0.4 (inactive)	-0.875	0.0512
Cc1ccc(N2C(=O)c3ccccc3[C@@H](C(=O)NCC(F)(F)F)[C@@H]2c2ccc(CO)cc2)nc1	0.312	0.603	0.471	0.0049	0.51	1.04	0.884 (inactive)	-0.223	0.0421	0.547 (inactive)	0.129	-0.789 (inactive)	1.21 (inactive)	-0.417 (inactive)	0.429 (inactive)	-0.872 (inactive)	0.419 (inactive)	0.127 (inactive)	0.607	-0.227
CC[C@H]1C2=C3C(CC[C@H]4C(OC)OC[C@](C)([C@@H]34)N(C(=O)OC(C)(C)C)C2)C(CO)C1CO (stereo not given in full)	-0.499	0.561	0.656	1	0.586	-0.528	0.0846 (inactive)	-0.38	-1.26	-1.28 (inactive)	-0.453	0.145 (inactive)	-0.713 (inactive)	-0.929 (inactive)	0.452 (inactive)	-0.681 (inactive)	-0.0328 (inactive)	0.753 (inactive)	-0.141	0.26
C[N+](C)(C)CCCCNC(=O)[C@H]1C[C@H]2C(=O)NCC(=O)N2[C@H]1c1cccc(OCCO)c1	-0.471	-0.387	-0.347	-0.0358	0.311	-1.13	-0.373 (inactive)	-0.074	-0.314	-0.0078 (inactive)	0.052	0.167 (inactive)	-0.935 (inactive)	-29.2 (active)	1 (inactive)	0.105 (inactive)	-0.158 (inactive)	-0.271 (inactive)	-1.15	0.133
CC1CC/C=C\[C@H]2OC34C=CCN(Cn5nnc6ccccc65)C(=O)[C@H]3N(C(C)CO)C(=O)[C@@H]4C2C(=O)O1 (stereo not given in full)	0.151	-0.14	0.203	0.835	0.182	0.236	-0.087 (inactive)	0.128	-0.731	0.0113 (inactive)	0.142	-0.0496 (inactive)	0.035 (inactive)	0.853 (inactive)	-0.0837 (inactive)	0.472 (inactive)	0.756 (inactive)	0.665 (inactive)	0.0911	0.282
